The source of these data is PubChem BioAssay (NCATS).

Results filed as inconclusive are left out. Active and inactive are the calls of the source. Calls come from the whole dose curve; as a rule, active = well fitted cell-killing curve with a large enough effect; inconclusive = small, poorly fitted or top-dose-only effect, or effect the other way; inactive = no such curve, though single readings can be large or run the other way.
Potency is the fitted concentration of half-maximal effect.

The test in a line: Viability qHTS for spleen associated tyrosine kinase inhibitor (SYKi) drug resistant MV4-11 cells (AID 1963824). Note: nearly all actives have a fitted effect of over 35% in size. The conditions noted are these: SYKi-resistant MV4-11 viability, CellTiter-Glo, 72 h; series mostly up to 45 µM. In short, it runs like this: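 SYK-inhibitor-resistant MV4-11 AML cells were seeded at 500 per well onto compound and cultured 72 hours (37 °C, 5% CO2). CellTiter-Glo was then added, and after 10 min at room temperature, luminescence gave viability.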
`C=C(C)[C@H]1C[C@@H](O)C(=C)CC[C@@H](O)C(=C)[C@@H](O)C1`: the Potency entry is “inactive”.

In the case of `Cc1cc2ncc(C(=O)NCC(C)(C)NCC(=O)N3CCC[C@H]3C#N)cn2n1`, the Potency entry was “inactive”.

Consider `CCC(C)C(=O)OC1CC(O)C23C4OCC5(C(O)CC2C1(C)C(O)O4)C3C(=O)CC1(C)C(c2ccoc2)CC2OC215` (stereo not given), for which the Potency is 0.563 µM (active).

`C=CC(C)(O)CC[C@@H]1[C@@]2(C)CCCC(C)(C)C2CC[C@@]1(C)O` (stereo not given in full): the Potency is 20.6 µM (active).

Consider `COc1cc(/C=C2\CCCN([C@@H](C)c3ccc(F)cc3)C2=O)ccc1-n1cnc(C)c1`, for which the Potency was 5.17 µM (active).
